Assay outcomes (PubChem BioAssay)
CCHF vOTU inh: CCHFV vOTU protease inhibitors, primary screen, biochemical, Pep-AMC substrate, fluorescence. inhibition, % at 11.5 µM. 370,000 tested, 0.55% active. Crimean-Congo hemorrhagic fever virus L polyprotein viral ovarian tumor (vOTU) protease …; in the data active = inhibition above about 30%
Mtb hypoxia inh: PubChem AID 1159583; fluorescence inhibition, % (concentration not given with the values); 300,000 tested, 0.1% active; M. tuberculosis hypoxia-regulated fluorescent reporter, fluorescence; in the data active = fluorescence inhibition mostly above about 23%, no sharp cut-off; inactive = mostly below about 17%
RecA splice inh: Mtb RecA intein splicing inhibitors, primary screen, biochemical, fluorescence, HTS | Protein RecA (Mycobacterium tuberculosis (strain ATCC 25618 / H37Rv)), P9WHJ3 | cell-free RecA intein splicing | inhibition, % (concentration not given with the values) | 290,000 tested, 0.75% active; in the data active = inhibition above about 30%
Target sequence (P9WHJ3 whole entry, looked up, canonical isoform): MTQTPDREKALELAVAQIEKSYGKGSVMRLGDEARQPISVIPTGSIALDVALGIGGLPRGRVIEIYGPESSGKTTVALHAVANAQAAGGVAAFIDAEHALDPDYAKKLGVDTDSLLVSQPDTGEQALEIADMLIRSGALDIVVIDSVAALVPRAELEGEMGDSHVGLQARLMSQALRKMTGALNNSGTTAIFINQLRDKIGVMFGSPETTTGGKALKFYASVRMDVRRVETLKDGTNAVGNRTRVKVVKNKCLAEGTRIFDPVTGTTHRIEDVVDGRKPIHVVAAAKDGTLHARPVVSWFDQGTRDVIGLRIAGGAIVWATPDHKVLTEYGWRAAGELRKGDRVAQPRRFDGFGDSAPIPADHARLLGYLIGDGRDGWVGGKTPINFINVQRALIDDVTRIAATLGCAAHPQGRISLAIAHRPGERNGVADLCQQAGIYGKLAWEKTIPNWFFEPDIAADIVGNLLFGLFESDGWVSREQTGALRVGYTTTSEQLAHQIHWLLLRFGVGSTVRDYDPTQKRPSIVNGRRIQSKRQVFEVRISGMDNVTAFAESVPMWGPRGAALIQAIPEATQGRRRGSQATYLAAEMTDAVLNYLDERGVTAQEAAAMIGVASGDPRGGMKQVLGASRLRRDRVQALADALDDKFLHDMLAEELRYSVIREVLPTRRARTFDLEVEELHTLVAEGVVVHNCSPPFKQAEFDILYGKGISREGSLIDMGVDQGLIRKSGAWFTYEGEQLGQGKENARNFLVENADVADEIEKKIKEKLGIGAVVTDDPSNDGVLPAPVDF
Mtb bLac sens: beta-lactam sensitization of Mtb H37Rv, H37Rv | M. tuberculosis H37Rv growth with meropenem, percent inhibition | inhibition, % at 25 µM | 330,000 tested, 0.27% active | AID 434955, 2010;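 also: growth measured after seven days incubation then overnight dye step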
PfHsp40 yeast: rescue of yeast from PfHsp40 toxicity, primary screen, S. cerevisiae, ATP luminescence | S. cerevisiae expressing PfHsp40, growth rescue | growth rescue, % at 12.5 µM | 340,000 tested, 0.68% active; in the data active = growth rescue above about 28%, passing the limit was not always enough;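 also: yeast W303a lacking pdr1 and pdr3 grown in galactose medium; growth measured after three days at 30 °C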
GFP chromophore: counter-screen: blocks GFP chromophore formation, dose response, counter-screen, biochemical, fluorescence, homogeneous. 2,100 tested, 83% active. cell-free GFP chromophore formation. shares compounds with RecA splice inh. EC50, µM
A number is an active result; – = inactive; ? = inconclusive; · = no result shown. Rows were chosen to be rich in hits. Some 1.7% of all compounds tested hit in one or more screens of this group. Unless noted, no rule for the calls is given here.

SMILES	CCHF vOTU inh	Mtb hypoxia inh	RecA splice inh	Mtb bLac sens	PfHsp40 yeast	GFP chromophore
COc1ccc(C)cc1NC(=O)C(c1ccccc1)N1CCN(CC(=O)N2CCOCC2)CC1 (stereo unspecified)	–	–	·	·	–	·
CCOc1cccc(C=NNc2ccc(S(=O)(=O)N(CC)CC)cn2)c1O	·	–	·	·	·	·
Cc1ccc(S(=O)(=O)N2CCOCC2)cc1C(=O)NCCN1C(=O)S/C(=C\c2ccccc2Cl)C1=O	–	–	–	–	–	·
COc1cc(/C=C2/C(=O)N(c3ccccc3)N=C2C)ccc1OS(=O)(=O)c1ccccc1	·	·	69.7	–	·	1.85
COc1ccccc1-c1cc(C(F)(F)F)nc(S(=O)(=O)CCCC(=O)N2CCCCC2C)n1 (stereo unspecified)	–	·	56.2	–	–	7.21
Cc1cc(C)n2nc(C(=O)NN=Cc3ccc(Cl)cc3)nc2n1	·	–	·	·	·	·
CC(=O)N(Cc1c(C)nn(-c2ccccc2)c1Cl)c1ccc(Cl)cc1	–	–	–	–	–	·
Cc1cc(C(=O)CN2C(=O)c3ccccc3C2=O)c(C)n1C1CC1	–	–	98.1	–	–	–
O=C(O)c1ccccc1-c1ccccc1C(=O)Nc1ccc(-c2nc3cc(Cl)ccc3o2)cc1	–	·	35.7	–	–	16.9
CCOc1cc(C(c2c(C)[nH][nH]c2=O)c2c(C)[nH][nH]c2=O)ccc1OS(=O)(=O)c1ccc(C)cc1	–	–	97.4	–	–	0.493
O=C(C(=C1N(Cc2ccc(Cl)nc2)CCN1Cc1ccc(Cl)nc1)[N+](=O)[O-])C(Cl)Cl	–	–	76.3	–	–	6.48
c1cc(SC2CCCCC2)cc(-c2nc3cnccn3c2NC2CCCCC2)c1	–	·	·	–	–	·
CCOc1ccc(/C=C2\SC(=S)N(CCC(=O)Nc3ccccc3C(=O)O)C2=O)cc1	–	–	36.2	–	–	–
O=C1C(Br)=Cc2cccc3cccc1c23	–	·	69.9	–	–	35.5
O=C(NN=Cc1ccco1)c1cccc(NC(=O)c2ccccc2Cl)c1	·	–	·	·	·	·
S=C1Cc2ccccc2N1	99.8	–	87.7	·	–	1.24
COc1ccc(C(=O)N/N=C(\C)c2ccccn2)cc1OC	–	·	–	–	–	·
COc1ccccc1-c1cc(C(F)(F)F)nc(S(C)(=O)=O)n1	–	–	50.2	–	–	31.2
CCC(C)[C@H](NC(=O)NC1CCN(Cc2ccccc2)CC1)C(=O)OC (stereo partly specified)	–	–	38	–	–	–
Cc1ccc(S(=O)(=O)N=C(CSC(N)=O)Nc2ccccc2)cc1	·	–	·	·	·	·
CCOc1cc(C(c2c(C)[nH][nH]c2=O)c2c(C)[nH][nH]c2=O)ccc1OCc1ccc([N+](=O)[O-])cc1	–	–	99.1	–	–	0.326
CCCCCC(=O)O[C@]1(C(C)=O)CC[C@H]2[C@@H]3CCC4=CC(=O)CC[C@]4(C)[C@H]3CC[C@@]21C	–	·	32.9	–	–	–
O=C(COC(=O)Cc1ccsc1)NNC(=O)c1ccccc1	–	·	·	–	–	·
COc1cc(C(=O)CSc2nnc(-c3ccc(O)cc3)n2CC2CCCO2)ccc1NC(C)=O (stereo unspecified)	–	–	36.2	–	–	–
CC(C)(C)NC(=O)C(c1ccc(Cl)cc1)N(Cc1ccco1)C(=O)CCl (stereo unspecified)	–	·	69.2	–	–	21.9
SMILES	CCHF vOTU inh	Mtb hypoxia inh	RecA splice inh	Mtb bLac sens	PfHsp40 yeast	GFP chromophore
CCN1Cc2c(/C=C/c3ccccc3)nc3ccc(OC)cc3c2N(c2cccc(Cl)c2)C1	–	·	34.4	–	–	23.4
CCN(C(=O)CSc1ncccc1C(=O)Oc1cccc([N+](=O)[O-])c1)c1cccc(C)c1	–	–	32.8	–	–	?
Cc1cc[n+](C2=C([O-])c3ccccc3C(=O)/C2=N\S(=O)(=O)c2cccs2)cc1C	–	–	32.0	–	–	6.67
Cc1ccc(SCc2[nH]nc3c2C2(C(=O)N(C)c4ccccc42)C(C#N)=C(N)O3)cc1 (stereo unspecified)	–	–	–	–	–	·
CCOC(=O)C1=C(c2ccccc2)NC(N)=NC1c1ccc(OCc2ccc(C(=O)OC)cc2)cc1 (stereo unspecified)	–	–	46.1	–	–	26.3
CS(=O)(=O)NNC(=O)Cn1nnc(-c2cc(C(F)(F)F)cc(C(F)(F)F)c2)n1	–	–	–	–	·	·
O=[N+]([O-])c1c(NCc2ccco2)ccc2nonc12	–	·	42.4	–	·	19.7
C/C(CC(=O)Nc1cc(C)ccn1)=N\NC(=O)C(=O)NC(C)C	–	·	64	–	–	39
CCOc1ccc(N2C(=O)/C(=C\c3ccc(O)c(OC)c3)S(=O)(=O)C2c2cccc([N+](=O)[O-])c2)cc1 (stereo unspecified)	–	–	88.2	–	–	2.45
O=C(NCc1cccnc1)/C(=C\c1ccc(-c2ccc(Br)cc2)o1)S(=O)(=O)c1ccccc1	–	·	51.4	–	–	29.4
COc1ccc(OC)c(C2C(C#N)=C(N)Oc3c2c(C)nn3-c2ccc(C)cc2)c1 (stereo unspecified)	–	·	44	–	–	29
Cc1[nH]nc2c1C(c1cnn(C)c1)C(C#N)=C(N)O2 (stereo unspecified)	–	–	76.3	–	–	22.9
O=C(CCl)N(c1ccccc1)c1c[nH]c2ccccc12	–	·	82.4	–	–	8.33
COC(=O)Cc1[nH]n(-c2ccccc2)c(=O)c1C(C)=Nc1ccccc1	–	–	–	–	–	·
O=C(CCC(=O)Nc1ccc(F)cc1)NN=Cc1ccncc1	·	–	·	·	·	·
Cc1cc(C)n(-c2ccc([N+](=O)[O-])cc2)n1	–	–	43	–	–	–
CN(C)c1ccc(C=Nn2c(C3CCCCC3)n[nH]c2=S)cc1	·	–	·	·	·	·
Cc1ccc(C)c(NC(=S)NN=C2CCc3ccccc32)c1	·	–	·	·	·	·
COc1cccc2cc(C(=O)Nc3ccccc3Cl)c(=NNS(=O)(=O)c3ccccc3)oc12	·	–	·	·	·	·
COc1ccc(S(=O)(=O)N2CCOC23CCN(S(=O)(=O)c2cc(C)ccc2OC)CC3)cc1	–	–	–	–	–	·
Cc1ccc(SCc2[nH]nc3c2C(c2ccc(C)o2)C(C#N)=C(N)O3)cc1 (stereo unspecified)	–	–	37	?	–	–
c1cc2cn[nH]c2cc1NC1CCCCCC1	–	–	89.0	–	–	15.6
CCOc1cc(C(c2c(C)[nH][nH]c2=O)c2c(C)[nH][nH]c2=O)cc(Br)c1OC	–	–	93.0	–	–	0.49
O=C(O)c1c(-c2ccccc2)oc2ccc(O)cc12	–	–	–	–	–	·
COC(C)(C)[C@]12CC(O)(c3ccccc3)ON1C1CCCCC1N2O (stereo partly specified)	·	–	·	·	·	·
COc1cc2c(cc1O)CC1c3c(cc(O)c(OC)c3-2)CCN1C (stereo unspecified)	–	–	–	–	–	·
Cc1cc(C=C2C(=N)N3N=C(C(C)C)SC3=NC2=O)c(C)n1-c1ccccc1	·	–	·	·	·	·
O=C(CCl)Oc1ccc2occ(C(=O)c3cccs3)c2c1	–	–	31.5	–	–	24.9
